Here are results for 22 compounds from PubChem BioAssay AID489038 (National Center for Advancing Translational Sciences (NCATS), 2010).

The structures appear in SMILES notation. Inconclusive results are not listed. The source made the active and inactive calls. Calls follow the shape of the dose curve; as a rule, active = well fitted inhibition curve with a large enough effect; inconclusive = small, poorly fitted or top-dose-only effect, or effect the other way; inactive = no such curve, though single readings can be large or run the other way.
% is scaled to controls: 0 for no effect and ±100 for the full control effect; potency is read from the fitted curve at half-maximal effect.

The nature of this test: DHR3 selectivity assay for inhibitors of ROR gamma transcriptional activity. The note with it: Drosophila S2 Gal4-DHR3 UAS-luciferase, 20 h; series mostly up to 92.2 µM; activity change, negative = inhibition: at the top concentration. The text has this:
NIH Molecular Libraries Probe Production Network [MLPCN] NIH Chemical Genomics Center [NCGC] MLPCN Grant: R03 DA026211-01 Assay Provider: Dan Littman, New York University Assay Overview: The retinoic acid-related orphan receptor (ROR) gamma is a transcription factor that has a central role in the differentiation of Th17 cells, a subset of T helper cells that secrete the inflammatory cytokines IL-17A, IL-17F, and IL-22. Th17 cells have been implicated in graft versus host disease, autoimmune disease and asthma. RORgamma is induced in naive T helper cells in the presence of TGF-beta combined with IL-6, IL-21, or IL-23, and thereafter directs the expression of the Th17 lineage cytokines. To identify […] inhibitors, a Drosophila Schneider cell line was stably transfected with two vectors: a gene expressing a fusion of the Gal4 DNA binding domain and the transactivation domain of the Drosophila Hormone Receptor 3 (DHR3), under the control of the metallothionine promoter and a Photinus luciferase reporter regulated by the Gal4 binding site enhancer, UAS. […] Small molecule inhibitors that inhibit components common to the RORgamma and DHR3 assays, such as proteins that interact with general nuclear hormone receptors, will be active in both assays and thus scored as nonselective.
Assay Protocol Summary: For screening, 600 cells in 4 uL/well were dispensed into white solid 1536-well plates (Grenier) using a solenoid-based dispenser. Following transfer of 23 nL compound or DMSO vehicle by a pin tool, the plates were incubated 1 hr at ambient temperature, and 1 uL/well copper sulfate (700 uM final concentration) was added. The plates were centrifuged 15 s at 1000 RPM and incubated 20 hr at ambient temperature. After addition of 1.5 uL Photinus luciferase detection reagent, the plates were incubated 10 min at ambient temperature and then read by an ViewLux (Perkin Elmer) to detect luminescence.
Consider `CC1CCCN(C(=O)CC(c2ccc3c(c2)OCO3)c2ccc(O)cc2O)C1` (configuration not stated), for which the “activity change, negative = inhibition” value is 18.5% (inactive).
On to `COC(=O)c1ccc(OCC(=O)c2ccc(O)cc2O)cc1`, for which the Potency is 363 nM (active).
In the case of `COc1cc(O)c(C(CC(=O)N2CCCC(C)C2)c2cccc3ccccc23)c(OC)c1` (configuration not stated), the “activity change, negative = inhibition” value is 12.5% (inactive).
As for `CCOC(=O)Cn1c(CN2CCc3ccccc3C2)nc2c1c(=O)n(C)c(=O)n2C`, the Potency was 6450 nM (active).
On to `COc1cc(OC)c(C(CC(=O)N2CC(C)CC(C)C2)c2ccc3c(c2)OCO3)c(OCC(N)=O)c1` (configuration not stated), for which the “activity change, negative = inhibition” value was 15.1% (inactive).
For `Cc1ccc(C(C)C)c(C(CC(=O)N2CCCC(C)C2)c2ccc3c(c2)OCO3)c1O` (configuration not stated), the “activity change, negative = inhibition” value is -27.4% (inactive).
In the case of `CC1CCCN(C(=O)CC(c2ccc3c(c2)OCO3)c2ccc3ccccc3c2O)C1` (configuration not stated), the “activity change, negative = inhibition” value was 23.6% (inactive).
As for `CCC1(CC)CCN(C(=O)CC(c2ccc3c(c2)OCO3)c2c(O)cc(OC)cc2OC)C1` (configuration not stated), the “activity change, negative = inhibition” value was 18.8% (inactive).
`COc1ccccc1CNC(=O)[C@@H](NC(=O)C1CCN(C(=O)[C@@H]2CCCN2C(=O)OC(C)(C)C)CC1)C(C)C`: the “activity change, negative = inhibition” value was 19.8% (inactive).
In the case of `CCOC(=O)c1sc(NC(=O)c2cc3c(s2)CCC(C)C3)nc1C` (configuration not stated), the Potency was 51.2 nM (active).
Turning to `COCC1CCCCN1C(=O)c1cc(COc2ccc3ncccc3c2)on1` (configuration not stated), the Potency is 9110 nM (active).
Turning to `CC1=C(\C=C/C(C)=C/C=C\C(C)=C\C(=O)O)C(C)(C)CCC1`, the activity change, negative = inhibition is -6.6% [at 20 µM] (inactive).
Regarding `CCOC(=O)c1sc(NC(=O)c2ccc(S(=O)(=O)N(C)C)cc2)nc1C`, the Potency was 45.7 nM (active).
On to `COc1cc(O)c(C(CC(=O)NC2CCC(C)CC2)c2ccc3c(c2)OCO3)c(OC)c1` (configuration not stated), for which the “activity change, negative = inhibition” value was 8.82% (inactive).
Still for that read-out and setting: the same measure for `COc1cc(O)c(C(CC(=O)N2CCCC(C(C)C)C2)c2ccc3c(c2)OCO3)c(OC)c1` (configuration not stated): -23% (inactive).
Take `COc1cc(OC)c(C(CC(=O)N2CCCC(C)C2)c2ccc3c(c2)OCO3)c(OCc2ccccc2)c1` (configuration not stated): the Potency was 14400 nM (active).
On to `CCC(=O)C1CCCN(C(=O)CC(c2ccc3c(c2)OCO3)c2c(O)cc(OC)cc2OC)C1` (configuration not stated), for which the “activity change, negative = inhibition” value was 23.3% (inactive).
As to `COc1cc(O)c(C(CC(=O)N2CCC(C)CC2)c2ccc(OC)c(OC)c2)c(OC)c1` (configuration not stated), the “activity change, negative = inhibition” value was 23.2% (inactive).
In the case of `Cc1ccc(Sc2cncc3sc(C(N)=O)cc23)cc1`, the Potency is 102 nM (active).
For the compound `Cc1cccc(-c2nc3cc(NC(=O)C4CCCO4)ccc3o2)c1` (configuration not stated), the Potency was 2290 nM (active).
As for `CCOc1ccc(-c2cc(CCCC(=O)NCc3cccnc3)no2)cc1`, the Potency was 812 nM (active).
Turning to `COC(=O)Cn1c(CN2CCc3ccccc3C2)nc2c1c(=O)n(C)c(=O)n2C`, the Potency is 8120 nM (active).
